High-throughput results deposited in PubChem BioAssay by National Center for Advancing Translational Sciences (NCATS).
Lassa entry inh = qHTS for Inhibitors of binding or entry into cells for Lassa Virus; Lassa virus pseudotype entry inhibition, cell reporter; Potency, µM (top dose mostly 37.9 µM), hits mostly inhibitors; 300,000 compounds, 1.2% hits; calls by dose curve; tested in HEK293 cells; further: nearly all actives have a fitted effect of over 50% in size
Marburg entry inh = qHTS for inhibitors of binding or entry into cells for Marburg Virus; Marburg virus pseudotyped entry inhibition, cell reporter; 300,000 compounds, 1.8% hits; Potency, µM (doses to about 37.8 µM), most hits filed as inhibitors; calls by dose curve; tested in HEK293 cells
Shiga inhibitor = A qHTS for Small Molecule Inhibitors of Shiga Toxin; Vero cells, Shiga toxin protein synthesis inhibition reporter; inhibition, % at 38.7 µM; 290,000 compounds, 9.2% hits; in the data active means inhibition mostly above about 28%, no sharp cut-off; inactive means mostly below about 43%
Pf growth 48h = Primary qHTS for delayed death inhibitors of the malarial parasite plastid, 48 hour incubation | Potency, µM (titrated, usually from 28.7 µM), hits mostly inhibitors | P. falciparum luciferase growth in erythrocytes, 48 h | 310,000 compounds, 5.9% hits | AID 504832, 2011
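In quantitative HTS format, infected erythrocytes bearing luciferase-reporter parasites were treated for a single generation at 37 C. Luminescence after adding detection reagent served as the growth measure.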
Pf growth 96h = Primary qHTS for delayed death inhibitors of the malarial parasite plastid, 96 hour incubation; P. falciparum luciferase reporter growth, 96 h; Potency, µM (top dose mostly 28.7 µM), usual class: inhibitors; 320,000 compounds, 6.9% hits; AID 504834, 2011
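Readout is luminescence from an integrated firefly luciferase in P. falciparum. Red cells, 2% hematocrit and 0.05% parasitemia final, were cultured with compound through two parasite generations (96 hours) at 37 C, 5% CO2.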
Cycloheximide cs = Cycloheximide Counterscreen for Small Molecule Inhibitors of Shiga Toxin | cell reporter, cycloheximide protein synthesis inhibition counterscreen | 300,000 compounds, 12% hits | max response, % | AID 2314, 2010; in the data active means max response mostly above about 13%, no sharp cut-off; inactive means mostly below about 14%; further: read at 38.3 µM for the half of the compounds with a filed dose
Large screens that a line does not name were inactive. Compounds with a hit are over-represented: about 19% of the library has one in this group of screens. Unless noted, the call rests on the fitted dose curve; in most records, active means well fitted inhibition curve with a large enough effect; inconclusive means small, poorly fitted or top-dose-only effect, or another doubt; inactive means no such curve, though single readings can be large or run the other way.

c1ccc(-c2nc3ccccn3c2NCc2ccc3c(c2)OCO3)cc1	Pf growth 48h inconclusive
CC(C)(C)NC(=O)CSc1ncccc1-c1nc2ccccc2[nH]1	Shiga inhibitor 26, Pf growth 96h inconclusive, Cycloheximide cs 26
O=C1c2ccccc2CCCC12N=NCC2c1cccc2ccccc12 (stereo unspecified)	Marburg entry inh inconclusive, Pf growth 48h 2.62µM, Pf growth 96h 1.85µM
COC(=O)C1=C(C)NC(=O)/C1=C\c1cc(C)n(-c2ccc(F)cc2)c1C	Pf growth 96h inconclusive
O=C(NCc1ccccc1)NC1CCCCC1	Lassa entry inh inconclusive, Shiga inhibitor 41.8, Cycloheximide cs 38.5 (no result: Pf growth 48h)
O=C(CCC1CCCC1)Nc1cc(Cl)ccc1N1CCOCC1	Pf growth 48h inconclusive, Pf growth 96h 8.28µM (no result: Lassa entry inh, Marburg entry inh, Shiga inhibitor, Cycloheximide cs)
COc1ccccc1NC(=O)Cn1c(=O)c(CNc2ccccc2)cc2cc(OC)c(OC)cc21	none (no result: Marburg entry inh, Shiga inhibitor, Pf growth 48h, Pf growth 96h, Cycloheximide cs)
Cc1ccc(NC(=S)NC(NC(=O)c2ccco2)C(Cl)(Cl)Cl)cc1 (stereo unspecified)	Marburg entry inh inconclusive, Pf growth 48h 4.65µM (no result: Pf growth 96h)
COc1ccccc1CC(=O)NCc1nn(-c2ccccc2)nc1C	none (no result: Lassa entry inh, Marburg entry inh)
CCC(C(=O)N1CCN(c2cc(C)ccc2C)CC1)n1nc(C)n2c(cc3occc32)c1=O (stereo unspecified)	Marburg entry inh inconclusive (no result: Shiga inhibitor, Pf growth 48h, Pf growth 96h, Cycloheximide cs)
Cn1c(=O)c2[nH]c(NN=Cc3ccccc3)nc2n(C)c1=O	Marburg entry inh inconclusive (no result: Shiga inhibitor, Pf growth 48h, Pf growth 96h, Cycloheximide cs)
Cc1occc1-c1nnc(SCC(=O)NCCc2ccccc2)n1C(C)c1ccccc1 (stereo unspecified)	Pf growth 48h inconclusive, Pf growth 96h 8.3µM
COc1ccccc1CCNC(=O)C(=O)c1cn(CC(=O)N2CCCC2)c2ccccc12	Shiga inhibitor 64, Pf growth 96h inconclusive, Cycloheximide cs 33
CCOC(=O)CC(=O)CSc1ncc(C(=O)OCC)c(N)n1	none
Cc1ccccc1CN1N=C(/C=C/c2ccccc2)CCC1=O	Lassa entry inh 7.9µM
COc1cccc(NCc2ccc([N+](=O)[O-])s2)c1	Lassa entry inh inconclusive, Pf growth 96h 0.33µM
COc1ccc2c(c1)CCc1c(C(=O)N(C)c3ccccc3)noc1-2	Shiga inhibitor 123, Pf growth 96h inconclusive, Cycloheximide cs 49 (no result: Lassa entry inh, Marburg entry inh)
COc1cccc2c1NC(C(=O)O)C1CC=CC21 (stereo unspecified)	Lassa entry inh inconclusive
O=C(NCC1CCCO1)c1ccc(COc2ccc(Cl)cc2)cc1 (stereo unspecified)	Lassa entry inh inconclusive
O=C(CN(C1CCCCC1)S(=O)(=O)c1ccccc1)NCc1cccnc1	Pf growth 96h 9.3µM
O=C(CN1CCN(Cc2ccccc2)CC1)NCc1ccccc1Cl	Marburg entry inh inconclusive
CCOC(=O)c1cnc(SCC(=O)OC)nc1N	Pf growth 96h inconclusive, Cycloheximide cs 33.8 (no result: Lassa entry inh, Marburg entry inh)
c1ccc2c3n(nc2c1)CCCCO3	Pf growth 96h inconclusive (no result: Lassa entry inh, Marburg entry inh, Shiga inhibitor, Cycloheximide cs)
Cc1ccc2nc(Nc3ccccc3)c(/C=N/O)c(=O)n2c1	Pf growth 48h inconclusive, Pf growth 96h inconclusive
CCOc1cc2[nH]c(=O)n(CCCC(=O)NCc3ccc(OC)cc3)c(=O)c2cc1OCC	Marburg entry inh inconclusive, Pf growth 96h inconclusive
O=C(CCOc1ccccc1)Nc1ccc(Br)cc1	Marburg entry inh inconclusive, Shiga inhibitor 57, Pf growth 96h inconclusive, Cycloheximide cs 38
N#C/C(=C\c1cccc(NC(=O)c2ccccc2Cl)c1)C(=O)NCCc1ccccc1	Lassa entry inh inconclusive, Marburg entry inh 11µM, Pf growth 96h inconclusive
CN(C)c1ccc(/C=C/c2ccc3c4ccccc4ccc3[n+]2-c2ccccc2)cc1	Lassa entry inh 11µM, Marburg entry inh inconclusive, Pf growth 48h 8.3µM, Pf growth 96h inconclusive
COc1ccc(C(=O)C2CCCN(C(=O)COc3ccc(C(C)=O)cc3)C2)cc1F (stereo unspecified)	Pf growth 96h 12µM
CCO[C@@H]1OC(C(=O)NCc2nc3ccccc3[nH]2)=C[C@H](c2csc3ccccc23)[C@H]1CCCO	Pf growth 48h inconclusive, Pf growth 96h 13µM (no result: Lassa entry inh, Marburg entry inh)
COc1ccc(Nc2c3c(nc4c(-c5ccccc5)c(C)nn24)CCC3)cc1	Marburg entry inh inconclusive, Pf growth 48h 13µM, Pf growth 96h 5.9µM
Cc1ccc(S(=O)(=O)/N=C(/NNC(=O)c2cccc(Cl)c2)c2ccccc2)cc1	Marburg entry inh inconclusive, Shiga inhibitor 99, Pf growth 96h inconclusive, Cycloheximide cs 33
CCOc1ccccc1NC(=O)NC(=O)N(C)S(=O)(=O)c1ccc(C)cc1	none (no result: Lassa entry inh, Marburg entry inh)
Cc1ccc2nc(-c3ccc(NS(=O)(=O)c4ccccc4)cc3)sc2c1	Marburg entry inh inconclusive, Shiga inhibitor active, Cycloheximide cs 29
CN(C)c1cccc(C(=O)NC2CCCc3ccccc32)c1 (stereo unspecified)	Pf growth 48h inconclusive, Pf growth 96h inconclusive
COc1ccc(OCC(O)CNC(C)c2ccccc2)cc1 (stereo unspecified)	Pf growth 96h inconclusive (no result: Lassa entry inh, Marburg entry inh)
Cc1ccc(NC(=O)C(C)Sc2nnc(C)n2CC2CCCO2)cc1 (stereo unspecified)	none
O=C(Cc1c(F)cccc1Cl)Nc1cccnc1	none (no result: Pf growth 96h)
Cc1ccccc1OCC(=O)NC1=NCCS1	Marburg entry inh inconclusive, Shiga inhibitor 32, Cycloheximide cs 29 (no result: Pf growth 48h)
CCN(CC)c1ccc(CNCc2cccs2)cc1	Lassa entry inh inconclusive, Marburg entry inh inconclusive, Cycloheximide cs 20
Cc1cccc(N(C)C(=O)COc2cc(=O)n(C)c3ccccc23)c1	none (no result: Lassa entry inh, Marburg entry inh, Pf growth 48h)
CCN(CC)c1ccc(/C=N/n2nnnc2N)c(O)c1	Cycloheximide cs 14
CCCc1ccc(NC(C)C(=O)Nc2ccc(S(=O)(=O)N3CCOCC3)cc2)cc1 (stereo unspecified)	Lassa entry inh inconclusive, Marburg entry inh inconclusive, Pf growth 48h inconclusive, Pf growth 96h 5.2µM (no result: Shiga inhibitor, Cycloheximide cs)
C/C(=N\NC(=S)Nc1ccc(F)cc1)c1ccc2c(c1)OCCO2	Lassa entry inh inconclusive, Marburg entry inh 1µM, Shiga inhibitor 66, Pf growth 48h inconclusive, Pf growth 96h inconclusive, Cycloheximide cs 28
O=C(O)c1ccc(NNC(=S)Nc2cc(C(F)(F)F)ccc2Cl)cc1	Shiga inhibitor 59.5, Cycloheximide cs 36.1
Cc1cc(N2CCOCC2)n2nc(C)c(-c3ccccc3)c2n1	none (no result: Pf growth 96h)
C=CCn1c(SCC(=O)Nc2sc3c(c2C#N)CCC(C)C3)nc2cc(C(=O)O)ccc2c1=O (stereo unspecified)	none (no result: Shiga inhibitor, Pf growth 48h, Pf growth 96h, Cycloheximide cs)
CCOc1cc(C(Nc2cc(C)ccn2)c2ccc3cccnc3c2O)ccc1OC (stereo unspecified)	Lassa entry inh 5.6µM, Marburg entry inh inconclusive (no result: Shiga inhibitor, Pf growth 48h, Pf growth 96h, Cycloheximide cs)
